# Measurements taken from PubChem BioAssay (NCATS).
# Results filed as inconclusive are left out. Unmarked numbers belong to inactive results. Calls of active or inactive are those of the source. Calls come from the whole dose curve; as a rule, active = well fitted activation curve with a large enough effect; inconclusive = small, poorly fitted or top-dose-only effect; inactive = flat fitted curve, though single readings scatter.
# Molecular target: Cellular tumor antigen p53 (Homo sapiens) (UniProt P04637)
# Sequence (P04637 whole entry, looked up): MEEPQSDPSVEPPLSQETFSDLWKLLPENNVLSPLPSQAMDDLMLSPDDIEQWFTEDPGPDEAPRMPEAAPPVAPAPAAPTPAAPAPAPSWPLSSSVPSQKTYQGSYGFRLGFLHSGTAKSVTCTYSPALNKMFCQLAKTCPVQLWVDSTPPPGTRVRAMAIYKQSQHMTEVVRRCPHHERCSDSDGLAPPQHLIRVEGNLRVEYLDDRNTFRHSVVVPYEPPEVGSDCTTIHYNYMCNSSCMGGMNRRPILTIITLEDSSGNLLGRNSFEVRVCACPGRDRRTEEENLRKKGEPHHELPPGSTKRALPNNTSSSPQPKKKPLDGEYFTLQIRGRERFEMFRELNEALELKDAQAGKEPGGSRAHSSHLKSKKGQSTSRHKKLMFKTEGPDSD
# Test: Primary qHTS for small molecule compounds that upregulate eGFP-tagged delta133p53alpha (in C-terminal) cells. (AID 2060324);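 for GFP increase (activation): 0% = DMSO wells and 100% = 57.5 µM 5-azacytidine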
# Settings: NCI-H358 delta133p53alpha-eGFP (C-terminal tag), GFP fluorescence imaging, 24 h; series mostly up to 57.5 µM; GFP increase (activation): at the top concentration
# Procedure, shortened: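 NCI-H358 cells with doxycycline-inducible D133p53a-eGFP (C-terminal tag), pre-induced 24 h with 100 ng/ml doxycycline, plated 800/well in doxycycline-free medium and treated 24 h at 37 °C with compound titrations. Cells were then fixed and Hoechst-stained, and GFP intensity was read by laser scanning cytometry.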
# Potency is the fitted concentration of half-maximal effect.
Structure (SMILES),GFP increase (activation) [%],Potency
NC1(C(=O)O)CCc2cc(C(=O)O)ccc21 (centres undefined),-3.99,–
C[n+]1cc2c3c(ccc2c2ccc4cc5c(cc4c21)OCO5)OCO3,–,7.57 µM (active)
O=C(/C=C/c1ccc(O)c(O)c1)OCCc1ccccc1,3.99,–
COc1cccc2c1[C@@H]1CN(CCCCn3c(=O)[nH]c4c(sc5ncc(-c6ccccc6)nc54)c3=O)C[C@@H]1CO2,-1.09,–
COc1ccc(-c2cc3ncc(C)n3c(Nc3ncccc3C(N)=O)n2)cc1OC,–,10.7 µM (active)
N=C(N)SCCc1cnc[nH]1,-6.55,–
CCCCCCCCCCCCCCCCCC(=O)OC(CC(=O)O)C[N+](C)(C)C (centres undefined),-8.48,–
O=C(O)C1=CC(=C(c2ccc(O)c(C(=O)O)c2)c2ccc(O)c(C(=O)O)c2)C=CC1=O,-5.04,–
Oc1ccc(/C=C/c2ccc(/C=C/c3ccc(O)cc3)c(Br)c2)cc1,-0.168,–
C=CC1(C)CC(=O)C2(O)C(C)(O1)C(OC(C)=O)C(O)C1C(C)(C)CCC(O)C12C (centres undefined),4.21,–
O=C1N=C(O)CN1/N=C/c1ccc(-c2ccc([N+](=O)[O-])cc2)o1,7.24,–
Brc1c(Br)c(Br)c2n[nH]nc2c1Br,-1.33,–
O=c1oc(Cl)c(Cl)c2ccccc12,11,–
C[C@H](NC(=O)/C(C#N)=C/c1ccc(O)c(O)c1)c1ccccc1,4.9,–
COc1ccc(Br)cc1S(=O)(=O)NC(=O)/C=C/c1ccccc1Cc1ccc2ccccc2c1,-9.76,–
NC1(C(=O)O)CC1,-2.2,–
NNc1nncc2ccccc12,-6.15,–
O=c1cc(-c2ccccc2)oc2c(O)c(O)ccc12,6.43,–
OCc1cc(C(O)CNCCCCCCOCCCCc2ccccc2)ccc1O (centres undefined),17.3,–
